Hits are enriched below; roughly 3.7% of the tested compounds scored in any of these assays.
Kir21 block: blocks the mouse Kir2.1 inward-rectifier potassium channel. P35561. HEK293-Kir2.1, FluxOR thallium flux fluorescence; active compounds read low. B-score at 10 µM. actives 0.85% (n = 310,000);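 active = fluorescence ratio B-score at or below minus 3 SD of library scores, with starting-brightness B-score within 2 SD, cut at about -4.2 in these data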;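 also: channel flux triggered by added potassium and thallium sulfate stimulus; B-score of peak minus minimum fluorescence over baseline after thallium stimulus; more negative B-score means stronger Kir2.1 block with less thallium influx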
CHT inh: human CHT choline transport inhibition | Q9GZV3 | CHT-expressing cells, membrane potential dye, choline response; active compounds read low | B-score at 10 µM | actives 0.86% (n = 310,000) | AID 488975;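 active = B-score over 3 SD under the library average, and starting fluorescence ratio not unusually high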;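 also: choline stimulus applied at its EC90 after an EC20 pre-addition; B-score computed on integrated fluorescence ratio after choline addition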
Target sequence (Q9GZV3 whole entry, looked up): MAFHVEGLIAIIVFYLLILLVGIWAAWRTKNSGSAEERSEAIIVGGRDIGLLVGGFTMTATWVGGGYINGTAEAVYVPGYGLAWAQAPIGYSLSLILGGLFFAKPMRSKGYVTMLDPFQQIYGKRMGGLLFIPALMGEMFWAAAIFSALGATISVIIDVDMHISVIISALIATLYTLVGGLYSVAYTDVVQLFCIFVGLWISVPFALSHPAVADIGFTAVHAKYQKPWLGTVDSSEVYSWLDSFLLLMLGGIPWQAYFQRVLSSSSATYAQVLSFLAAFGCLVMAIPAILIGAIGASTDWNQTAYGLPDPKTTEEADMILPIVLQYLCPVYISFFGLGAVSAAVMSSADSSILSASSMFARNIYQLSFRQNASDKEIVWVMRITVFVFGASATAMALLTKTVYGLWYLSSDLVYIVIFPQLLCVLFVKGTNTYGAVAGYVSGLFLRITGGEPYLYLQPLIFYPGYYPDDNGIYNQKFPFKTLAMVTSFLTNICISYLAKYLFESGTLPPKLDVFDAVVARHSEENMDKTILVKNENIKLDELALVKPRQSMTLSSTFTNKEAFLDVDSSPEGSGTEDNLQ
GPR7 antagonist: blocks human GPR7 receptor signaling; P48145; GPR7-expressing cells, fluorescence antagonist assay; inhibition, % at 4.4 µM; actives 1.1% (n = 290,000); in the data active = inhibition above about 16%, passing the limit was not always enough;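 also: cells stimulated with the agonist NPW; 0% = agonist with vehicle and 100% = vehicle without agonist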
CHT allo act: allosterically activates the human high affinity choline transporter; Q9GZV3; CHT-expressing cells, membrane potential dye, choline EC20; active compounds read high; LV-AA mutant CHT in HEK293 cells; B-score at 10 µM; actives 0.49% (n = 310,000); AID 488977;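 active = initial fluorescence not abnormally high and integrated response B-score, plate-corrected, over 3 SD above library mean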
ANO1 block: inhibitors of mouse TMEM16A calcium-activated chloride channel | actives 1.2% (n = 310,000) | Q8BHY3 | HEK293 TMEM16A/YFP iodide influx fluorescence, ionomycin | normalized B-score (activity score, 25-100; higher = stronger inhibition) at 10 µM | AID 588511;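 active = ratio plate-corrected score three or more library SD toward inhibition, starting fluorescence score within five deviations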;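 also: score derived from kinetic fluorescence span divided by baseline fluorescence per well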
TMEM16A act: mouse TMEM16A channel activation, primary screen; Q8BHY3; HEK293 TMEM16A/YFP-H148Q/I152L, iodide quench fluorescence; active compounds read low; B-score at 10 µM; actives 0.3% (n = 340,000); AID 623877;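 active = fluorescence-ratio B-score plate-corrected deviation score at least 3 library SD below zero, with starting fluorescence score within 5 deviations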;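 also: channel opened by trigger with iodide after compound preincubation; score built on the fluorescence ratio of max minus min over baseline; more negative score means more quench and so TMEM16A activation or potentiation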
hERG ctr: hERG (human) inhibition as Kir2.1 counter-screen; hERG-expressing cells, thallium flux; shares compounds with Kir21 block; actives 20% (n = 320); inhibition, % at 10 µM;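 also: host cells are CHO cells stably expressing hERG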
KCNK9 spec: tests whether Kir2.1 inhibitors also affect human KCNK9; KCNK9-expressing cells, ion flux inhibition; actives 5% (n = 320); inhibition, % at 10 µM; shares compounds with Kir21 block
Kir21 ephys inh: mouse Kir2.1 inward rectifier channel inhibition; shares compounds with Kir21 block; Kir2.1 cells, automated patch-clamp current inhibition; inhibition, % at 25 µM; actives 71% (n = 320)
GPR7 antag conf: human GPR7 antagonism, confirmation assay; AID 1952; inhibition, % at 4.4 µM; GPR7-expressing cells, calcium fluorescence antagonist mode; actives 52% (n = 2,400); shares compounds with GPR7 antagonist; in the data active = inhibition above about 24%;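 also: stimulated with the GPR7 agonist NPW; 0% = agonist plus vehicle and 100% = vehicle alone without agonist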
MCHR1 antag: MCHR1 (human) antagonism in GPR7 counter-screen; shares compounds with GPR7 antagonist; actives 62% (n = 2,400); MCHR1-expressing cells, fluorescence antagonist assay; inhibition, % at 4.4 µM; in the data active = inhibition above about 22%;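 also: 0% = vehicle with agonist and 100% = vehicle without agonist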
CHT inh conf: confirmation of human choline transporter CHT inhibitors. shares compounds with CHT inh. CHT activity remaining % of control (active compounds read low), % at 10 µM. actives 70% (n = 2,400). AID 493221. CHT-expressing cells, choline membrane potential dye; LV-to-AA substituted CHT, HEK293 cells;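 active = choline transporter activity left, mean of duplicates at 10 µM, below buffer-only control mean minus 3 SD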;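 also: depolarization triggered by choline at its EC90 following an EC20 pre-addition; 0% = hemicholinium-3 full block and 100% = buffer-only control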
HEK293 MPD ctr: activity in parental HEK293 cells lacking CHT; shares compounds with CHT inh; membrane potential dye, choline response; active = decrease or increase beyond buffer ±3SD; membrane potential ratio readout (active if shifted either direction beyond buffer ±3SD; no single direction) at 10 µM; actives 4% (n = 2,400); AID 493222;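 also: parental cells lack the transporter so any hit is non-specific; ratio is peak minus trough fluorescence over baseline after EC90 choline challenge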
CHT activ conf: confirmation of human choline transporter (CHT) activators; shares compounds with CHT allo act; CHT-expressing cells, membrane potential dye fluorescence (FDSS); % of choline EC20–EC90 response window; HEK293 expressing CHT LV-AA mutant; choline added at its EC20; activation, % at 10 µM; actives 91% (n = 2,500); AID 504833;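 active = primary screen active, with duplicate mean activation above negative control mean plus 3 SD, cut at about 11% in these data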
HEK293 MP dye: CHT activator counter-screen hit in parental HEK293 cells; ratio readout change at 10 µM, hits read low; actives 62% (n = 2,500); membrane potential dye fluorescence (FDSS); measured after EC20 choline addition; shares compounds with CHT allo act;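 active = duplicate-averaged ratio beyond 3 SD from buffer wells, up or down, though filed actives are nearly all decreases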
Active calls of the source: *; i = inactive; · = no result shown. Unless noted, no rule for the calls is given here.

SMILES	Kir21 block	CHT inh	GPR7 antagonist	CHT allo act	ANO1 block	TMEM16A act	hERG ctr	KCNK9 spec	Kir21 ephys inh	CHT inh conf	HEK293 MPD ctr	others
CN(C)c1ccc(C(=O)c2ccc(O)cc2O)cc1	4.8	-6*	1	i	i	i	i	i	i	61%*	i
Cc1ccc(C(CCNC(C)c2cccs2)c2ccco2)cc1 (stereo not given)	-8.4*	i	-2	i	i	i	62%*	i	i	·	·	CHT activ conf=12*;HEK293 MP dye=i
CC(C)N1CCc2c(sc(NC(=O)c3ccc(S(=O)(=O)N(C)CC4CCCO4)cc3)c2C(N)=O)C1 (stereo not given)	0.37	i	-14	i	i	i	·	·	·	·	·
NS(=O)(=O)c1ccc(CCNCc2ccccc2OCc2ccc(Cl)cc2)cc1	-8.2*	-5.1*	23	i	i	i	65%*	i	31%*	27%*	i
CC(Sc1nc2ccccc2c(=O)n1CCCN1CCOCC1)C(=O)N1CCc2ccccc21 (stereo not given)	·	·	·	·	·	i	·	·	·	·	·
CN(C(=O)C1CCCN(c2ncnc3c2nc2n3CCCCC2)C1)c1cccc(Cl)c1 (stereo not given)	1.3	i	-4	i	i	i	·	·	·	·	·
CN(C)C(=O)c1cc(C(=O)c2ccc(F)cc2Cl)c[nH]1	0.1	i	-2	i	i	i	·	·	·	·	·
Cc1ccccc1OCCSc1nnc(C)n1-c1ccccc1	-6.7*	-5.2*	14	i	i	i	i	i	54%*	i	i
Nc1c(C(=O)NCc2ccc3c(c2)OCO3)c2nc3ccccc3nc2n1CCCN1CCOCC1	0.35	i	23*	7.4*	i	i	·	·	·	·	·	GPR7 antag conf=49*;MCHR1 antag=51*;CHT activ conf=12*;HEK293 MP dye=i
COc1ccc(C(=O)NCC(=O)OCCOc2ccc(Cl)cc2)cc1OC	·	·	·	·	·	i	·	·	·	·	·
COc1ccc(CCN2CCCn3c2nc2c3c(=O)[nH]c(=O)n2C)cc1OC	0	i	-9	i	i	i	·	·	·	·	·
COc1ccc(C(=O)OCC(=O)c2ccc[nH]2)c(OC)c1	·	·	·	·	·	i	·	·	·	·	·
COc1cccc(NC(=O)CSc2nc3ccccc3nc2N2CCOCC2)c1	0.16	i	5	i	i	i	·	·	·	·	·
CC(C)Cc1ccc(C(C)C(N)=NCCc2ccccc2)cc1 (stereo not given)	-7.5*	i	52*	13*	i	i	·	·	·	·	·	GPR7 antag conf=39*;MCHR1 antag=54*;CHT activ conf=6;HEK293 MP dye=i
CCCCN1CCc2c1nc1ccc(Br)cc1c2N	-11*	-5.6*	0	i	i	i	i	i	12%*	51%*	i
